PTHR1 ag: PTHR1 (human) receptor agonism; Q03431; Potency, µM (titrated, usually from 115 µM), most hits filed as activators; HEK293 GP2 PTHR1 cells, GloSensor cAMP luminescence, 1 h; 410,000 compounds, 0.075% hits; also: nearly all actives have a fitted effect of over 55% in size
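HEK-293-derived GP2 cells expressing PTHR1 and a GloSensor cAMP reporter, 3,000/well, plated overnight, given luciferin plus IBMX (each 0.5 mM as added) for 1 h at 37 °C, then compound for 1 h at 37 °C. Luminescence was read after 15 min at room temperature.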
TSHR antag: antagonists of human thyroid stimulating hormone receptor; P16473; TSHR-expressing cells, TSH-stimulated cAMP HTRF, 2 h; hits give low values; activity change, negative = inhibition, % at 11.5 µM; 330,000 compounds, 0.2% hits; AID 504810;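 active = activity change below a set negative limit, meaning inhibition stronger than a set level, cut at about -70% in these data; inconclusive = activity change between two set negative limits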
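Antagonism was scored as loss of TSH-driven cAMP in TSHR cells, stimulated with 4nM TSH (EC80) for 2 hours at 37 deg C and detected by homogeneous HTRF competition immunoassay.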
EPAC2 antag: blocks human EPAC2 exchange factor; Q8WZA2; EPAC2 GEF exchange of Rap1B-BODIPY-GDP, fluorescence; Potency, µM (top dose mostly 114 µM), hits mostly inhibitors; 360,000 compounds, 0.18% hits; AID 720708; also: nearly all actives have a fitted effect of over 45% in size
EPAC1 antagonist: EPAC1 (human) antagonism | O95398 | EPAC1 GEF assay, Rap1b-BODIPY-GDP exchange fluorescence | Potency, µM (top dose mostly 115 µM), actives largely listed as inhibitors | 360,000 compounds, 0.14% hits | AID 720709; also: nearly all actives have a fitted effect of over 50% in size
Target sequence (O95398 whole entry, looked up): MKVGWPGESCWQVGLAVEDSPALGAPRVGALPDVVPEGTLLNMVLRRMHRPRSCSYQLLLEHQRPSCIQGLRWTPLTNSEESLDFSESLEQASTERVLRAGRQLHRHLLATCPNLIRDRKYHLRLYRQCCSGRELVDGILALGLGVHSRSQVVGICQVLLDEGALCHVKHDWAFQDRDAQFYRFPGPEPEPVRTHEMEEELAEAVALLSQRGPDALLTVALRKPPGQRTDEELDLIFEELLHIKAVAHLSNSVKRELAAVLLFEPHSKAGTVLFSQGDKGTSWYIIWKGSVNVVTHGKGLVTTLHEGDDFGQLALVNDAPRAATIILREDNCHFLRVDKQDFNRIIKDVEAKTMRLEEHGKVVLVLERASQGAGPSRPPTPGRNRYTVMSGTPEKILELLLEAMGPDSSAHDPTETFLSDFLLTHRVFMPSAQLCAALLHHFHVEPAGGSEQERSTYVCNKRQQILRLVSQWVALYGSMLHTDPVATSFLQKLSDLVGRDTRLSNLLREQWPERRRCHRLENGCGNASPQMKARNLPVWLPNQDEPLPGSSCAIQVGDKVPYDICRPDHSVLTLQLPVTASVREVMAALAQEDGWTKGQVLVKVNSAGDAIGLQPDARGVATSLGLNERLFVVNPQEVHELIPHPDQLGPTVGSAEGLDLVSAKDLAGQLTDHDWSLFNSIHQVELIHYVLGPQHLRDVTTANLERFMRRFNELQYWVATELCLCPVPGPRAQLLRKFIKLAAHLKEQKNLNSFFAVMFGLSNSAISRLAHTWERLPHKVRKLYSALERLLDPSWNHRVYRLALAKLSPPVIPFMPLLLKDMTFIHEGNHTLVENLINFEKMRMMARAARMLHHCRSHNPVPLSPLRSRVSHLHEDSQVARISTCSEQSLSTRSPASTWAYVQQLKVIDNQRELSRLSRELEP
EPAC1 agonist: agonists of human EPAC1. O95398. EPAC1 agonist qHTS, biochemical assay; response scale: 100% = response to 6.5 mM cAMP. Potency, µM (series often up to 154 µM), actives largely listed as activators. 360,000 compounds, 0.073% hits; also: nearly all actives have a fitted effect of over 60% in size
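Compounds were pinned as a concentration titration into mixtures of EPAC1 (100 nM), BODIPY-GDP-loaded Rap1B (250 nM) and GDP (50 uM). After 5 min at room temperature, fluorescence was followed for 30 min; activity was scaled to 6.5 mM cAMP.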
EPAC2 agonist: EPAC2 (human) agonism; Q8WZA2; EPAC2 activation, biochemical qHTS; response scale: 100% = 6.5 mM cAMP response; Potency, µM (top dose mostly 154 µM), hits mostly activators; 360,000 compounds, 0.079% hits; also: nearly all actives have a fitted effect of over 50% in size
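EPAC2 (100 nM) mixed with Rap1B loaded with BODIPY-GDP (250 nM) plus 50 uM unlabeled GDP; compounds pinned in, 5 min RT, then read every 5 min for 30 min (ex 480, em 540 nm). Normalized to cAMP control.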
Numbers stand for hits; - = inactive; ? = inconclusive; . = no result given. The list is not random: actives were taken first. Their share in the collection is about 0.5%. Unless noted, calls follow the shape of the dose curve; as a rule, active = well fitted curve in the direction sought with a large enough effect; inconclusive = small, poorly fitted or top-dose-only effect, or another doubt; inactive = no such curve, though single readings can be large; an effect the other way counts as inactive or inconclusive.

SMILES	PTHR1 ag	TSHR antag	EPAC2 antag	EPAC1 antagonist	EPAC1 agonist	EPAC2 agonist
CC/C(C)=N\N=C\c1c(O)n(CC)c2cc(C3=NNC(=O)CC3)ccc12	-	-	-	-	-	-
O=C(CSc1nc2c([nH]c3ccccc32)c(=O)n1-c1ccc(Cl)cc1)NC1CCCCC1	-	.	.	.	.	.
Cc1ccc(NC(=S)/C(C#N)=C2/Nc3ccccc3S2)cc1	-	.	20µM	?	-	-
CC[n+]1c(/C=C/N(C)c2ccccc2)n(-c2ccccc2)c2ccc(-c3nc4ccccc4s3)cc21	-	-98	-	-	-	-
COc1ccc2nc(NC(=O)c3nc(S(=O)(=O)Cc4ccccc4)ncc3Cl)sc2c1	-	.	.	.	.	.
O=C1c2ccccc2C(=O)N1CSc1nnnn1-c1ccccc1	-	-	-	-	-	-
O=S(=O)(Nc1cc(Sc2ncn[nH]2)c(O)c2ccccc12)c1ccccc1	-	-	?	?	-	-
C=CCN1C(=O)S/C(=C\c2ccc(N3CCOCC3)cc2C)C1=O	-	-	-	-	-	-
O=C(CSc1ccccn1)Nc1ccccc1F	-	-	-	-	-	-
Cc1cccc(C(=O)N=c2c(C#N)cc3c(=O)n4cccc(C)c4nc3n2Cc2ccco2)c1	-	-	-	50.1µM	-	-
C[C@H](CO)N1C[C@H](C)[C@@H](CN(C)Cc2ccc(C(=O)O)cc2)Oc2c(NS(=O)(=O)c3cn(C)cn3)cccc2C1=O	-	-	-	-	-	-
COc1cccc(C(=O)NNC(=S)NC2CCCCC2)c1	-	-	-	50µM	-	-
Cn1cc(S(=O)(=O)NC[C@H]2O[C@@H](n3cnc4c(N)ncnc43)[C@H](O)[C@@H]2O)cn1	-	-	-	-	-	-
COc1ccc(Nc2cc(C)c3cc(NC(=O)c4cc(OC)cc(OC)c4)ccc3n2)cc1	-	.	.	.	.	.
CC(C)(C)c1ccc(S(=O)(=O)NC(=O)C2(C)CCN2C(=O)c2cccc3ccccc23)cc1 (stereo not drawn)	-	.	-	-	-	-
COCC1CCN(C(=O)c2cc(COc3ccc(-n4cncn4)cc3)on2)C1 (stereo not drawn)	-	-	-	-	-	-
O=C(O)c1ccc(/C=N/Nc2nc3ccccc3[nH]2)cc1	-	-	-	-	-	-
O=C(CS(=O)(=O)c1ccc(F)cc1)Nc1nccs1	-	-	-	-	-	-
CCn1cc(C(=O)NCc2ccc(Cl)cc2)c(=O)c2cc(S(=O)(=O)N(C)C)ccc21	-	-	-	-	-	-
Cc1cccc(-c2noc(CN(C)C(=O)c3ccco3)n2)c1	-	-100	-	-	-	-
O=C(N/N=C/c1cccnc1)c1cc(-c2ccccc2OCc2ccccc2)n[nH]1	-	-	-	50µM	-	-
C=CC(C)N1C(=O)S/C(=C\c2ccc(N3CCOCC3)cc2C)C1=O (stereo not drawn)	-	-	-	35.5µM	-	-
O=C1c2cc(Br)ccc2N(Cc2ccc(Br)cc2)S(=O)(=O)C1c1cc(Cl)c(Cl)cc1[N+](=O)[O-] (stereo not drawn)	-	-	20µM	56µM	-	-
Cc1ccc(-n2c(O)c(C=Nc3ccccc3-c3n[nH]c(=S)[nH]c3=O)c3ccccc3c2=O)cc1C	-	-	-	50.1µM	-	-
O=C(O)c1cc(O)c2c(c1)[C@@H]([C@H]1c3cc(C(=O)O)cc(O)c3C(=O)c3c(O[C@@H]4O[C@H](CO)[C@@H](O)[C@H](O)[C@H]4O)cccc31)c1cccc(O[C@@H]3O[C@H](CO)[C@@H](O)[C@H](O)[C@H]3O)c1C2=O	-	-79.0	?	35.5µM	-	-
SMILES	PTHR1 ag	TSHR antag	EPAC2 antag	EPAC1 antagonist	EPAC1 agonist	EPAC2 agonist
CCN(CC)c1ccc(/C=C(\C#N)C(=O)c2ccc(Br)cc2)cc1	-	-	-	-	112µM	100µM
O=[N+]([O-])c1ccc(N=Nc2ccc(O)cc2O)cc1	-	-74	-	-	-	-
O=C(/C=C/c1ccccc1)c1ccc2c(c1)OCO2	-	-	?	?	-	-
O=C(N/N=C/c1ccc(O)cc1)c1cccc(C(F)(F)F)c1	-	-	-	-	-	-
Cc1ccc(N=Cc2sc(O)c3ccccc23)c(C)c1	-	-	-	-	-	100µM
O=C(CSc1cn(CCNC(=O)c2cccc(C(F)(F)F)c2)c2ccccc12)Nc1ccc2c(c1)OCCO2	-	.	.	.	.	.
O=C(CCc1nc(-c2ccc(Cl)cc2)no1)NCc1ccccc1CN1CCOCC1	-	-	-	-	-	-
Clc1ccc(C2Nc3cccc4cccc(c34)N2)cc1	-	?	?	-	-	-
O=C(CN1C(=O)COc2ccc(S(=O)(=O)Nc3ccccc3)cc21)Nc1cccc(Cl)c1	-	.	.	.	.	.
COc1ccc(CCC(=O)NCc2ccc3c(c2)CCN3C(=O)c2ccc(Cl)cc2)cc1	-	.	.	.	.	.
CCN1CCN(C2=C(NS(=O)(=O)c3ccc(C)cc3)C(=O)c3ccccc3C2=O)CC1	-	-79.4	-	-	-	-
CCOC(=O)/C(=C\c1ccc(N2CCC(c3ccccc3)=N2)cc1)C(C)=O	-	.	-	-	?	100µM
CCOc1ccc(-n2cnc3scc(-c4ccc(OC)c(OC)c4)c3c2=O)cc1	-	-	50µM	-	-	-
O=C(O)c1cccc2c1C(=O)c1ccccc1-2	-	-	-	-	-	-
CC(=O)NC(c1ccccc1)c1c(O)ccc2ccccc12 (stereo not drawn)	-	-	40µM	-	-	-
Cc1ccc(S(=O)(=O)NC(=O)Nc2ccc(N(C)C)cc2)cc1	-	-75	-	-	-	-
O=[N+]([O-])c1cnc(Sc2ccncn2)s1	-	-89	-	-	-	-
CC(/C=C1\SC(=S)N(NC(=O)c2ccc(C)cc2)C1=O)=C\c1ccccc1	-	-	-	-	-	-
O=S(=O)(Nc1nccs1)c1ccc(NCc2cc(Br)cc(Br)c2O)cc1	-	-	2.8µM	?	-	-
Cn1c(=O)c(C#N)c(-c2ccc(F)cc2)c2cc(C(=O)c3cc(Cl)cc(Cl)c3O)cnc21	-	-	50µM	?	-	-
CCN1/C(=C/C=C/c2oc3ccc(-c4ccccc4)cc3[n+]2CC)Oc2ccc(-c3ccccc3)cc21	-	-	-	-	40µM	63µM
O=S(=O)(c1ccc(Br)cc1Cl)N1CCN(CCO)CC1	-	-	-	-	-	-
CCCC(=O)Nc1ccc2nc(SCc3ccc(C)cc3)sc2c1	-	.	.	.	.	.
O=C(O)CCCN1C(=O)/C(=C\c2ccccc2OCc2ccccc2)SC1=S	-	-	?	50µM	-	-
O=C(C[n+]1ccccc1)N/N=C/c1ccc(Br)cc1	-	-	-	-	-	-
CC(C)(C)C(=O)NC(=S)NNC(=O)c1sc2ccccc2c1Cl	-	-93.9	-	-	-	-
COc1ccc(N2C(=O)CS(=O)(=O)C23C(=O)N(Cc2ccc(F)cc2)c2ccc(C)cc23)cc1 (stereo not drawn)	-	.	.	.	.	.
